Assay outcomes deposited in PubChem BioAssay by The Scripps Research Institute Molecular Screening Center.
The entries come from a sample that favours hits as a whole.
TTR transcr act = TTR transcription activators in neuroblastoma reporter cells, primary screen, cell-based, luminescence, SH-SY5Y, TTR promoter Gaussia luciferase | 100% = recombinant luciferase protein wells | activation, % at 16.7 µM | 92,000 compounds, 1.3% hits | AID 1117267, 2014;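 active means activation above the mean of all tested compounds plus 3 SD, cut at about 9.5% in these data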;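 further: cells exposed to compounds for one day before reading; 0% = median of all test compound wells on the plate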
HuH7 TTR inh = TTR promoter reporter inhibitors in hepatoma cells, counter-screen for TTR transcription activator project, cell-based, luminescence, HuH7 hepatoma; shares compounds with TTR transcr act; HuH7 TTR promoter-Gaussia luciferase reporter; inhibition, % at 16.7 µM; 1,100 compounds, 4% hits;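 active means average inhibition above the solvent-only control wells' mean plus 3 SD, cut at about 15% in these data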;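 further: 0% = cells with DMSO only and 100% = cells with inhibitor control FD; inhibitors lower well luminescence so higher value means more inhibition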
TTR up confirm = TTR transcription activators, retest, confirmation, cell-based, luminescence, SH-SY5Y, triplicate | shares compounds with TTR transcr act | SHSY5Y TTR promoter Gaussia luciferase; 100% = purified Lucia enzyme wells, no cells | activation, % at 16.7 µM | 1,100 tested, under 10 active | AID 1117280, 2014;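 active means mean activation above a set limit taken from the earlier primary screen, cut at about 11% in these data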;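 further: 0% = DMSO-treated cells and 100% = recombinant Lucia luciferase without cells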
* = called active by the depositor.

What do the screens show for `O=[N+]([O-])c1cccc(-c2noc3c2-c2nc(Cc4cccc5ccccc45)sc2CC3)c1`?
TTR transcr act: 34*; HuH7 TTR inh: -17; TTR up confirm: 1

How did Cc1ccccc1NC(=O)C1C2CCC(O2)C1C(=O)O (centres undefined) do in these assays?
TTR transcr act: 2

How did CCOC(=O)Nc1sc(NS(=O)(=O)c2ccccc2)nc1C do in these assays?
TTR transcr act: 10*; HuH7 TTR inh: -19; TTR up confirm: 2

Results for CC1CN(C(=O)c2ccccc2OCc2ccccc2Cl)CC(C)O1 (centres undefined) ?
TTR transcr act: -1

What do the screens show for `COc1ccc2c(c1)[C@@]1(NCCc3c1[nH]c1ccc(OC)cc31)C(=O)N2`?
TTR transcr act: 1

Results for O=C(COC(=O)c1cc(Br)ccc1O)NNC(=O)c1ccc([N+](=O)[O-])cc1 ?
TTR transcr act: -2

Results for O=C(NCc1ccccc1)c1cc(=O)c2ccccc2o1 ?
TTR transcr act: 26*; HuH7 TTR inh: -13; TTR up confirm: 4

How did CC(C)n1nnnc1-c1cccc(Cl)c1 do in these assays?
TTR transcr act: 12*; HuH7 TTR inh: 1; TTR up confirm: 1

What do the screens show for `COc1ccc(Oc2c(-c3cccs3)cnn(-c3ccc(C)cc3)c2=O)cc1`?
TTR transcr act: 0

How did COc1cccc(-c2csc(NC(=O)Nc3ccccc3)n2)c1 do in these assays?
TTR transcr act: -5

What do the screens show for `CC(C)NC(=O)N[C@H]1CC[C@H](CC(=O)NCc2ccc(Oc3ccccc3)cc2)O[C@@H]1CO`?
TTR transcr act: -1

Results for C[C@H]1COc2cc(Br)ccc2S(=O)(=O)N1Cc1cn(CC2CCCCC2)nn1 ?
TTR transcr act: 0

What do the screens show for `COc1ccc(CCNC(=O)c2ccc([N+](=O)[O-])cc2Cl)cc1OC`?
TTR transcr act: 26*; HuH7 TTR inh: -24; TTR up confirm: 1

What do the screens show for `Cc1ccc(C)c(S(=O)(=O)Nc2nc(C)c(C(=O)Nc3ccccc3)s2)c1`?
TTR transcr act: 1

Results for O=C(NC(=O)c1csnn1)Nc1ccccc1Cl ?
TTR transcr act: -1

Results for C[C@H](NC(=O)OCc1ccccc1)P(=O)(O)O ?
TTR transcr act: -1

What do the screens show for `COC(=O)c1cc(NCc2ccccc2F)ccc1N1CCOCC1`?
TTR transcr act: 10*; HuH7 TTR inh: -9; TTR up confirm: -1

What do the screens show for `CCC(C#Cc1ccccc1)NCc1ccc(OC)cc1OC` (centres undefined)?
TTR transcr act: 1

What do the screens show for `Cc1cccc(C(=O)N(Cc2nc3ccccc3c(=O)[nH]2)C2CCCC2)c1`?
TTR transcr act: -3

What do the screens show for `COc1cccc(NC(=O)CSc2ccc(-c3sc(C)nc3C)nn2)c1`?
TTR transcr act: -2

What do the screens show for `CN1CCC(N[C@@H](Cc2c[nH]c3ccccc23)C(=O)NCC(c2ccccc2)c2ccccc2)(C(=O)NC2CCCCC2)CC1`?
TTR transcr act: -5

How did CC(=O)c1sc(-c2ccccc2)cc1NS(=O)(=O)c1ccccc1 do in these assays?
TTR transcr act: 1

How did Cn1nnnc1NCc1cccc(Cl)c1 do in these assays?
TTR transcr act: 0

What do the screens show for `Cn1c(CNc2cccc(Cl)c2)nnc1SCC#N`?
TTR transcr act: 1

What do the screens show for `CC(C)(c1ccccc1)c1ccc(OCCn2cnc3ccccc3c2=O)cc1`?
TTR transcr act: 0

Results for C[C@]12CC[C@H](O)CC1=C[C@H](O)C1C2CC[C@@]2(C)C1CC[C@@]2(O)C#Cc1ccc(CN)cc1 (some centres undefined) ?
TTR transcr act: 12*; HuH7 TTR inh: 1; TTR up confirm: 0

Results for C[C@H]1C2CC(OC(=O)Nc3ccc(C#N)cc3)C(C2)[C@H]2CCCCN21 (some centres undefined) ?
TTR transcr act: 0

How did COCCCNC(=O)c1cccc(OC)c1OC do in these assays?
TTR transcr act: -2

Results for CC[C@]1(c2ccc(C)cc2)C(=O)N(C(=O)OC(C)C)N1C(=O)OC(C)C ?
TTR transcr act: 1

Results for O=C(c1ccc(COCC(F)(F)F)o1)N1CCCCCC1 ?
TTR transcr act: -1

How did Cc1nc(C)c(-c2ccc(SCc3ccccc3C)nn2)s1 do in these assays?
TTR transcr act: 16*; HuH7 TTR inh: 8; TTR up confirm: -1

What do the screens show for `CCOC(=O)c1ccc(NC(=O)CN2C(=O)NC3(CCCCCC3)C2=O)cc1`?
TTR transcr act: -1

Results for COc1ccc2c(c1)N[C@@](CCN1C(=O)c3ccccc3C1=O)(c1[nH]c3ccccc3c1CCN1C(=O)c3ccccc3C1=O)C2=O ?
TTR transcr act: -1

How did COc1ccccc1NC(=O)OCCN1CCCC12CCC(c1ccccc1)CC2 (centres undefined) do in these assays?
TTR transcr act: -2

What do the screens show for `CN(C(=O)COc1ccccc1)c1nc(-c2ccc(F)cc2)cs1`?
TTR transcr act: -1

How did CCCC1CCC2(CC1)CCC2OC(=O)Nc1c(OC)cccc1OC (centres undefined) do in these assays?
TTR transcr act: 0

How did CC(C)CN(C(=O)c1cccc(Cl)c1)c1c(N)n(CC(C)C)c(=O)[nH]c1=O do in these assays?
TTR transcr act: 5

Results for Cc1ccc(CN2CCCCC(NC(=O)c3ccc(N(C)C)cc3)C2=O)cc1 (centres undefined) ?
TTR transcr act: -1

What do the screens show for `CC(=O)c1ccc(CC2SC(N)=NC2=O)cc1` (centres undefined)?
TTR transcr act: 3

What do the screens show for `COc1ccc(CN(C)CCCn2ccc(N)nc2=O)cc1OC`?
TTR transcr act: 0

How did COc1ccc(OCC(=O)NNC(=O)C(=O)Nc2cc(OC)ccc2OC)cc1 do in these assays?
TTR transcr act: 2

Results for CCCC1CCC2(CCCN2CCOC(=O)Nc2ccc(F)cc2)CC1 (centres undefined) ?
TTR transcr act: -2

Results for COc1cc(NC(=O)c2cc(C)on2)c(OC)cc1Cl ?
TTR transcr act: 0

What do the screens show for `O=C(N/N=C/c1cccnc1)c1ccco1`?
TTR transcr act: 2

How did C[C@H]1[C@@H](NC(=O)C#Cc2ccccc2)CC[C@@]23CCCN2C(=O)CCC[C@@H]13 do in these assays?
TTR transcr act: -1

How did CC(=O)N1CCN(S(=O)(=O)c2cccc(C(=O)OCC(=O)N(CCC#N)c3ccc(F)cc3)c2)CC1 do in these assays?
TTR transcr act: -1

How did CC12COC3(C(=O)NCCc4ccccc4)CC1CCC32C (centres undefined) do in these assays?
TTR transcr act: 3

How did O=C(COC(=O)c1ccc(Cl)nc1)Nc1ccc(S(=O)(=O)N2CCCC2)cc1 do in these assays?
TTR transcr act: 20*; HuH7 TTR inh: -1; TTR up confirm: -1

Results for Cc1cccc(OCC(=O)NNS(=O)(=O)c2ccccc2F)c1 ?
TTR transcr act: 16*; HuH7 TTR inh: -4; TTR up confirm: 2

How did O=C(NC1CCCCN(Cc2ccc(Cl)cc2)C1=O)c1cccs1 (centres undefined) do in these assays?
TTR transcr act: 1

Results for O=S(=O)(Nc1ccc2c(c1)OCCO2)c1cccc2nsnc12 ?
TTR transcr act: 1

What do the screens show for `CC(C)CN1CCNC(=O)C1CC(=O)NCCc1cnn(-c2ccccc2)c1` (centres undefined)?
TTR transcr act: 13*; HuH7 TTR inh: -12; TTR up confirm: -1
